Screening data from PubChem BioAssay.
Only some compounds are listed: those with a hit (about 31% of all), similar ones and a draw of the others.
PLAP act: PLAP enzyme activators, biochemical, luminescence, HTS; Alkaline phosphatase, placental type (Homo sapiens), P05187; purified PLAP enzyme, luminescent substrate read-out; active compounds read high; activation fold at 20 µM; actives 1.2% (n = 96,000); in the data active = activation fold above about 2
CYP2C9 inh: blockers of cytochrome P450 2C9 activity – biochemical, luminescence, ADME assay, primary screen; CYP2C9 Supersomes, luciferin-H conversion; actives 20% (n = 96,000); P11712; AID 777, 2007; inhibition, % at 5 µM;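 active = blocking of liver enzyme CYP2C9 beyond about 50% at 5 µM, limit read from the data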
Target sequence (P11712 whole entry, looked up): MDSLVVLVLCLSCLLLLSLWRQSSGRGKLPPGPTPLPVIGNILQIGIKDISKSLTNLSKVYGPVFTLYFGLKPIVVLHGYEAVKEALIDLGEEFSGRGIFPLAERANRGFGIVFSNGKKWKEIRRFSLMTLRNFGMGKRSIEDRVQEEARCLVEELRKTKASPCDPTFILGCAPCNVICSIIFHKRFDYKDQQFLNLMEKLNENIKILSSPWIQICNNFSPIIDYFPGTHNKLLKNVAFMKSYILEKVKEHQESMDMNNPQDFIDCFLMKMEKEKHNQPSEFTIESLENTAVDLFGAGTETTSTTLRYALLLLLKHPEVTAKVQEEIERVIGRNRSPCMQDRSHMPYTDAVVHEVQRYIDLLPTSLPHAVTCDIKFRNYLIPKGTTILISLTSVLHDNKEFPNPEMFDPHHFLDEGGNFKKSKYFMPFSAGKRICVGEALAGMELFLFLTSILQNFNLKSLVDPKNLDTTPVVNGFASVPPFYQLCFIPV
CYP2C19 act: human CYP2C19 activators, primary screen, biochemical, luminescence. Cytochrome P450 2C19 (Homo sapiens), P33261. recombinant CYP2C19, luciferin-H EGE luminescence; active compounds read high; 0 = fully inhibited enzyme, 1 = untreated enzyme. activation factor at 5 µM. 96,000 tested, under 10 active. AID 1025, 2008;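 active = activation factor of at least 2 at 5 µM in the primary screen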;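 note: 0 = wells with 2.5 mM tranylcypromine and 1 = vehicle-only wells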
CYP2C9 act: human CYP2C9 activators, primary screen, biochemical, luminescence; recombinant CYP2C9, luciferin-H conversion; active compounds read high; factor 1 = untreated enzyme, 0 = blocked; Cytochrome P450 2C9 (Homo sapiens), P11712; activation factor at 5 µM; actives 1.4% (n = 96,000);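 active = activation factor of 2 or more for CYP2C9 at a 5 µM dose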;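 note: 0 = sulfaphenazole-blocked wells and 1 = vehicle-only wells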
CYP2C19 inh: blockers of cytochrome P450 2C19 activity – biochemical, luminescence, ADME assay, primary screen | P33261 | CYP2C19 Supersomes, luciferin-H EGE luminescence, 30 min | inhibition, % at 5 µM | actives 21% (n = 96,000) | AID 778, 2007;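 active = CYP2C19 inhibition above a set limit at 5 µM in the primary screen, cut at about 50% in these data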;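 note: plate controls were negative control wells for no effect and 2.5 mM tranylcypromine positive control for full effect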
Active calls of the source: *.

`Clc1ccccc1Cn1nnc2c(N3CCCC3)ncnc21` gave PLAP act 1.5, CYP2C9 inh -121.8, CYP2C19 act 0, CYP2C9 act 2.2* and CYP2C19 inh 98.6*.
c1ccc(-n2ncc3c(N4CCN(CCOc5cccc6ccccc56)CC4)ncnc32)cc1 was read as PLAP act 1.5, CYP2C9 inh 76.5*, CYP2C19 act 0.5, CYP2C9 act 0.2 and CYP2C19 inh 48.0.
For Cc1ccccc1-c1nc(CN2CCC(C(=O)N3CCN(c4ccccn4)CC3)CC2)c(C)o1 the results were PLAP act 1.8, CYP2C9 inh 55.4*, CYP2C19 act 0.9, CYP2C9 act 0.4 and CYP2C19 inh 13.4.
Screening COc1ccc(S(=O)(=O)Nc2nnc(CC(C)C)s2)cc1 returned PLAP act 1.4, CYP2C9 inh 63.0*, CYP2C19 act 1, CYP2C9 act 0.4 and CYP2C19 inh -2.3.
Screening COc1ccc(C(=O)NCC(C)(C)SCc2c(C)cc(C)cc2C)cc1 returned PLAP act 1.1, CYP2C9 inh 22.5, CYP2C19 act 0.5, CYP2C9 act 0.8 and CYP2C19 inh 49.8.
Nn1cc(-c2ccccc2)nc1SCC(=O)N1CCN(S(=O)(=O)c2ccc3ccccc3c2)CC1 was read as PLAP act 1.1, CYP2C9 inh 47.0, CYP2C19 act 0.8, CYP2C9 act 0.5 and CYP2C19 inh 18.6.
`O=c1c2cc(N3CCOCC3)ccc2[nH]c(=S)n1CCCN1CCCCCC1` gave PLAP act 1.7, CYP2C9 inh 38.5, CYP2C19 act 0.9, CYP2C9 act 0.6 and CYP2C19 inh 5.7.
Screening COc1ccc(-c2nnc(SCC(=O)N3CCCCC3)o2)c(OC)c1 returned PLAP act 1.3, CYP2C9 inh -23.3, CYP2C19 act 1, CYP2C9 act 1.2 and CYP2C19 inh -2.7.
O=C(Nc1ccn(Cc2ccccc2F)n1)c1ccc(COc2ccc(Br)cc2)cc1 was read as PLAP act 1, CYP2C9 inh 9.2, CYP2C19 act 0.9, CYP2C9 act 0.9 and CYP2C19 inh 9.0.
`O=C(Nc1ccc(F)cc1)C1CCC(N2C(=O)c3ccccc3C2=O)CC1` (stereo not given) gave PLAP act 1.1, CYP2C9 inh 51.2*, CYP2C19 act 0.2, CYP2C9 act 0.5 and CYP2C19 inh 78.4*.
COc1cc(OC)cc(C(=O)N2CCCc3ccccc32)c1 was read as PLAP act 0.9, CYP2C9 inh 23.6, CYP2C19 act 0.2, CYP2C9 act 0.8 and CYP2C19 inh 76.3*.
`Cc1cc(Cl)ccc1OCC(=O)N1CC(C)CC(C)C1` (stereo not given) gave PLAP act 1.4, CYP2C9 inh 47.6, CYP2C19 act 0, CYP2C9 act 0.5 and CYP2C19 inh 97.8*.
`CC1CCc2nn(CC(=O)NC3CCCC(C)C3C)cc2C1` (stereo not given) gave PLAP act 1.1, CYP2C9 inh 3.1, CYP2C19 act 1, CYP2C9 act 1 and CYP2C19 inh 2.4.
Screening CCOC(=O)C1C(=O)CC(C)(O)C(C(=O)OCC)C1/C=C/c1ccccc1 (stereo not given) returned PLAP act 1.1, CYP2C9 inh 7.7, CYP2C19 act 0.9, CYP2C9 act 0.9 and CYP2C19 inh 14.0.
Screening CN(Cc1ccco1)C(=O)C1CCC(=O)N1Cc1ccc(F)cc1 (stereo not given) returned PLAP act 1, CYP2C9 inh 8.3, CYP2C19 act 0.9, CYP2C9 act 0.9 and CYP2C19 inh 12.1.
`COc1ccc(NC(=O)c2ccco2)cc1NC(=O)c1ccc(Br)o1` gave PLAP act 0.9, CYP2C9 inh 42.0, CYP2C19 act 0.6, CYP2C9 act 0.6 and CYP2C19 inh 41.2.
For CCn1c(SCC(=O)Nc2ccccc2C(=O)OC)nnc1-c1cccc(C)c1 the results were PLAP act 1.7, CYP2C9 inh 68.0*, CYP2C19 act 0, CYP2C9 act 0.3 and CYP2C19 inh 98.7*.
Clc1cccc(Cl)c1Cn1c(-c2cccnc2Cl)nc2ccccc21 was read as PLAP act 1.1, CYP2C9 inh 46.4, CYP2C19 act 0.6, CYP2C9 act 0.5 and CYP2C19 inh 35.9.
`CC1CC(=O)C2=C(C1)Nc1ccccc1N(C(=O)COc1ccccc1)C2c1ccco1` (stereo not given) gave PLAP act 1, CYP2C9 inh 48.0, CYP2C19 act 0.4, CYP2C9 act 0.5 and CYP2C19 inh 56.3*.
`Cc1cc(-n2nc(C)cc2C)n2nc(C)c(-c3ccc(Cl)cc3)c2n1` gave PLAP act 0.9, CYP2C9 inh 24.8, CYP2C19 act 1.2, CYP2C9 act 0.8 and CYP2C19 inh -17.0.
Screening CCOc1ccc(C(=O)Nc2ccc(Cl)cn2)cc1Cl returned PLAP act 1.1, CYP2C9 inh 2.2, CYP2C19 act 0.8, CYP2C9 act 1 and CYP2C19 inh 16.3.
Screening CN(CC(=O)N1CCc2ccccc21)S(=O)(=O)c1ccc(Br)s1 returned PLAP act 1.2, CYP2C9 inh -23.4, CYP2C19 act 0.1, CYP2C9 act 1.2 and CYP2C19 inh 93.8*.
For O=S(=O)(c1ccc(NCCc2c[nH]c3ccccc23)nc1)N1CCOCC1 the results were PLAP act 0.8, CYP2C9 inh 27.7, CYP2C19 act 0.5, CYP2C9 act 0.7 and CYP2C19 inh 51.2*.
Screening O=C(Nc1cccc(F)c1)C1CCN(C(=O)c2ccc(Br)cc2)CC1 returned PLAP act 1.8, CYP2C9 inh 92.9*, CYP2C19 act 0.1, CYP2C9 act 0.1 and CYP2C19 inh 90.1*.
Screening NC(=O)N1OCC2COc3ccc4ccccc4c3C21 (stereo not given) returned PLAP act 1, CYP2C9 inh -108.0, CYP2C19 act 1, CYP2C9 act 2.1* and CYP2C19 inh 4.7.
Screening CCC(C)NC(=O)CN1C(=O)CC(C)(C)S(=O)(=O)c2ccccc21 (stereo not given) returned PLAP act 0.9, CYP2C9 inh -29.1, CYP2C19 act 1.2, CYP2C9 act 1.3 and CYP2C19 inh -21.4.
`COc1ccccc1N1CCN(C(=O)C2CCN(S(=O)(=O)N3CCOCC3)CC2)CC1` gave PLAP act 1.3, CYP2C9 inh -13.4, CYP2C19 act 1, CYP2C9 act 1.1 and CYP2C19 inh -3.1.
O=S1(=O)C=C(SCc2ccccc2)Nc2ccccc21 was read as PLAP act 0.9, CYP2C9 inh 63.2*, CYP2C19 act 0.3, CYP2C9 act 0.4 and CYP2C19 inh 68.4*.
For Cn1c(=O)c2c(n(C)c1=O)=NC1(CCCCC1)ON=2 the results were PLAP act 1.2, CYP2C9 inh 14.1, CYP2C19 act 0.8, CYP2C9 act 0.9 and CYP2C19 inh 22.8.
